Experimental data as given in ChEMBL document CHEMBL3988442, “University of Dundee, Small-Polar-MMV Screening Library” (2021).
The whole screen tested about 48,000 compounds, of which about 13,000 (27%) showed an effect of 50% or more. This is one part of the list.

system: Wolbachia pipientis; experiment: Anti-Wolbachia Cell-Based Screen; format: functional; design: scale not given: in the data most compounds retested in dose-response had high values; details: 5 µM

Compound | Percent Effect [%]
COCCN1CC[C@@H]2CN(Cc3cccnc3OC)C[C@@H]2C1.O=C(O)C(F)(F)F.O=C(O)C(F)(F)F | 130.6
CC(C)N1CCO[C@H]2CN(C(=O)c3ccncc3F)C[C@H]21.O=C(O)C(F)(F)F | -21.77
COCCN1CC[C@]2(CN(Cc3cccnc3)C[C@H]2C)C1=O.O=C(O)C(F)(F)F.O=C(O)C(F)(F)F | 106.1
O=C(Cc1cccnc1)N1CCC2(CC1)CCN(C1CCOC1)C2.O=C(O)C(F)(F)F.O=C(O)C(F)(F)F (configuration not stated) | -0.1396
Cc1noc(C)c1CN1CC2(CCCCN2C)CC1=O.O=C(O)C(F)(F)F (configuration not stated) | -9.804
CN(C)C(=O)CN1CCCC2(CCN(c3ccc(C#N)cn3)C2)C1.O=C(O)C(F)(F)F (configuration not stated) | -7.726
Cc1ccccc1CC(C)NCc1c(C)nn(C)c1N1CCOCC1.Cl (configuration not stated) | 6.405
Cc1noc(C)c1CN1CCO[C@H]2CN(CC3CC3)C[C@H]21.O=C(O)C(F)(F)F.O=C(O)C(F)(F)F | -4.425
O=C(c1cn(Cc2ccccc2)c2ncccc12)N1CCCCC1 | 137.3
O=C(NCCc1ccncc1)[C@H]1CC[C@@H]2[C@@H](CCN2C2CCC2)O1 | -5.975
CCC1CNCc2cc3c(OC)ccc(OC)c3nc2O1 (configuration not stated) | 82.52
CC[C@]12CN3C[C@](CC)(CN(C1)C3c1[nH]c(=O)[nH]c(=O)c1C)C2=O (some centres not stated) | 112.4
CC(C)N1[C@H](Cn2cncn2)C[C@@H]2CNCC[C@@H]21.Cl.Cl | -6.101
Cc1ccc(C(=O)N2C[C@@H]3CCN(C(C)C)C[C@@H]3C2)cn1.O=C(O)C(F)(F)F | -22.14
COCC1CN(c2ccc(C#N)c(Cl)c2)CCO1 (configuration not stated) | -25.31
O=S(=O)(c1ccccc1)N1C[C@@H]2CCN[C@@H]2C1 | -39.01
Fc1ccccc1CO[C@@H]1C[C@H]2CN(c3ncccn3)CCN2C1.O=C(O)C(F)(F)F | -0.171
CN1CCc2c(CNC(=O)c3nccn3C)cncc2C1.Cl.Cl.Cl | 16.49
CC(=O)c1cn(CC(=O)N2CCC3(CC2)OCCO3)c2ccccc12 | -19.35

Compound | Percent Effect [%]
CN(C)C(=O)CN1CCCC12CCCN(c1ncc(F)cn1)C2.O=C(O)C(F)(F)F (configuration not stated) | 0.08141
O=C1NC[C@H]2CN(Cc3ccnc4ccccc34)CCN12 | 12.9
CSC1(CNC(=O)NC(C)Cc2cccc(F)c2)CCOCC1 (configuration not stated) | -4.564
c1ccc(CCN2C[C@@H]3OCCN(c4ncccn4)[C@@H]3C2)cc1 | 21.57
O=C(O)C(F)(F)F.O=C(O)C(F)(F)F.c1ccc(CO[C@@H]2C[C@H]3CN(c4ncccn4)CCN3C2)nc1 | -5.237
CCCN1CCN(C(=O)c2ccc(Cl)cn2)[C@H]2CS(=O)(=O)C[C@H]21 | 7.172
O=C(O)C(F)(F)F.O=C(O)C(F)(F)F.c1cnc(NC[C@H]2OC[C@@H]3CCN(Cc4ccsc4)C[C@@H]32)nc1 | 103.6
O=S1(=O)CCC(n2cc(C3=CCN(CCn4cccc4)CC3)cn2)C1 (configuration not stated) | -6.845
CS(=O)(=O)N1CCO[C@@H]2CN(Cc3ccncc3)C[C@@H]2C1.O=C(O)C(F)(F)F.O=C(O)C(F)(F)F | 13.84
CCS(=O)(=O)N1CCc2c(COCCN(C)C)cncc2C1.O=C(O)C(F)(F)F.O=C(O)C(F)(F)F | 97.71
CCN1CCC2(CC1)C(=O)Nc1ccc(C(=O)NC)cc12.O=C(O)C(F)(F)F | 117.8
Cn1cc(CN2C[C@H]3CCC[C@@]3(COc3cccnc3)C2)cn1 | 95.98
COC(=O)N1CC2(CCNCC2)c2cc(Cl)ccc21.Cl | 101.7
COCC1CC2(CCN(c3ccc(C)nn3)CC2)CN1C(C)C.O=C(O)C(F)(F)F (configuration not stated) | 99.94
O=C(C[C@@H]1COC[C@H]2CN(C3CCC3)C[C@@H]12)NCc1cccnc1.O=C(O)C(F)(F)F.O=C(O)C(F)(F)F | 108.6
CC1=N[C@@]2(CC[C@@H]3CN(CC(C)C)C[C@@H]32)C(=O)N1 | -12.28
CC(C)=CCN1CCN(C(=O)COc2ccccc2)[C@H]2CS(=O)(=O)C[C@H]21 | -38.59
FC1(F)CCNCC12CCN(c1ccccn1)C2 (configuration not stated) | -2.564
O=C(CC1CCCC1)N1C[C@@H]2C[C@H]1CN2 | -37.69

Compound | Percent Effect [%]
O=C1CCCN1CCN1CC=C(c2cnn(C3CCS(=O)(=O)C3)c2)CC1 (configuration not stated) | -11.25
CN(C)c1ncc2c(n1)C1(CCN(Cc3ccccc3)C1)COC2.O=C(O)C(F)(F)F (configuration not stated) | -5.323
O=C(c1ccnc(-n2cnnc2)c1)N1CCCC2(CCNC2)C1 (configuration not stated) | -10.09
O=C(O)C(F)(F)F.O=C(O)C(F)(F)F.c1ccc(N2CC[C@@H]3CN(Cc4ccncc4)CCO[C@@H]3C2)cc1 | -7.726
N#Cc1cccc(CN2C[C@@H]3CN(c4ncccn4)C[C@@H]3C2)c1.O=C(O)C(F)(F)F | 114.7
Cc1ccc(CC(=O)N2CCCN(Cc3nccn3C)CC2)cn1 | 118.2
CC(=O)N1CCC2(CC1)NC(=O)[C@H]1CN(Cc3cccnc3)C[C@H]12 | -21.72
CCN1CCCC12CCCN(c1ncccn1)C2.O=C(O)C(F)(F)F (configuration not stated) | 1.763
O=C(N[C@H]1COC[C@@H]1N1CCCC1)c1csc(-c2cccs2)n1 | 103.2
COCC(=O)NC(C)Cc1cccc(OC)c1 (configuration not stated) | -11.91
NC(=O)CC1CC2(CCNCC2)c2cc(F)ccc21.O=C(O)C(F)(F)F (configuration not stated) | 111.2
CN(CCc1ccccc1)Cc1nc2c(cnn2C)c(=O)[nH]1 | 101
COc1ccc(Cl)cc1CC(=O)N1CCN(CC(C)O)CC1 (configuration not stated) | 112.2
O=C(c1cccnc1)N1C[C@@H]2CC[C@H](C1)N(Cc1ncc[nH]1)C2 | -11.14
CNC(=O)[C@@H]1C[C@H]2CN(c3ncccn3)C[C@H]2N1C(C)C.O=C(O)C(F)(F)F.O=C(O)C(F)(F)F | -5.727
c1cc(CN2CCOC3(CCCC3)C2)no1 | -7.47
Cc1cnc(N2CCc3c(cnc(C)c3C(=O)O)C2)nc1.O=C(O)C(F)(F)F | -4.301
O=C(O)C(F)(F)F.O=C(O)C(F)(F)F.O=C(c1cccnc1)N1CCN2C[C@H](Oc3cncnc3)C[C@H]2C1 | -8.279
Cc1cccc(CO[C@@H]2CC[C@H]3[C@H]2OCCN3Cc2ccsc2)n1.O=C(O)C(F)(F)F.O=C(O)C(F)(F)F | -22.6
